Out of some 5,500 compounds screened, about 2,000 (36%) were called active. Inconclusive results (about 18%) are left out. Cut-off read from the data, not from the text of the source: active = normalized growth mostly below about 0.91 (no sharp cut-off); inconclusive = no clear call, values can overlap the other calls; inactive = mostly above about 0.92. The list shows a part of the results.
Experiment: chemical genetic growth profiling, strain panel (AID 1159580);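 note: tested at 20 µM; growth read once vehicle control cultures reached saturation at 30 °C; 1 = growth at the plate median or of vehicle wells; lower values mean less growth of the strain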
Conditions: S. cerevisiae deletion strains, growth OD

Measured: normalized growth

Oc1ccc([C@H]2Oc3cc(O)cc(O)c3C[C@H]2O)cc1
inactive: locus YAL021C, strain ccr4, active compounds read low 0.995 | locus YAL026C, strain drs2, active compounds read low 0.991 | locus YAL030W, strain snc1, active compounds read low 0.988 | locus YBL061C, strain skt5, active compounds read low 0.98 | locus YBR009C, strain hhf1, active compounds read low 1.02 | locus YBR023C, strain chs3, active compounds read low 0.99 | locus YBR171W, strain sec66, active compounds read low 0.969 | locus YBR231C, strain swc5, active compounds read low 0.94 | locus YBR279W, strain paf1, active compounds read low 0.999 | locus YCL011C, strain gbp2, active compounds read low 1.01 | locus YCL016C, strain dcc1, active compounds read low 1.01 | locus YCL069W, strain vba3, active compounds read low 0.981 | locus YCR088W, strain abp1, active compounds read low 0.987 | locus YDL005C, strain med2, active compounds read low 0.988 | locus YDL040C, strain nat1, active compounds read low 0.983 | locus YDR001C, strain nth1, active compounds read low 0.987 | locus YDR069C, strain doa4, active compounds read low 0.952 | locus YDR137W, strain rgp1, active compounds read low 0.996 | locus YDR159W, strain sac3, active compounds read low 0.939 | locus YDR195W, strain ref2 0.933 | locus YDR297W, strain sur2, active compounds read low 0.984 | locus YDR334W, strain swr1, active compounds read low 0.976 | locus YDR335W, strain msn5, active compounds read low 0.995 | locus YDR392W, strain spt3, active compounds read low 0.929 | locus YEL003W, strain gim4, active compounds read low 0.97 | locus YEL037C, strain rad23, active compounds read low 0.982 | locus YEL061C, strain CIN8 (second series), active compounds read low 0.979 | locus YER015W, strain faa2, active compounds read low 0.998 | locus YER016W, strain bim1, active compounds read low 0.991 | locus YER111C, strain swi4, active compounds read low 0.967 | locus YER155C, strain BEM2 (second series), active compounds read low 0.948 | locus YFR010W, strain ubp6, active compounds read low 0.971 | locus YGL167C, strain pmr1, active compounds read low 0.986 | locus YGL173C, strain kem1, active compounds read low 0.977 | locus YGL227W, strain vid30, active compounds read low 0.987 | locus YGL240W, strain doc1, active compounds read low 0.969 | locus YGL253W, strain hxk2, active compounds read low 0.956 | locus YHR013C, strain ard1, active compounds read low 1.01 | locus YHR027C, strain rpn1, active compounds read low 0.979 | locus YHR030C, strain SLT2, active compounds read low 0.983 | locus YHR079C, strain IRE1, active compounds read low 0.981 | locus YHR142W, strain chs7, active compounds read low 0.993 | locus YJL092W, strain hpr5, active compounds read low 0.983 | locus YJL095W, strain BCK1 (second series), active compounds read low 0.977 | locus YJL095W, strain BCK1, active compounds read low 0.97 | locus YJL115W, strain asf1, active compounds read low 0.976 | locus YJL129C, strain trk1, active compounds read low 0.978 | locus YJL154C, strain vps35, active compounds read low 0.984 | locus YJL164C, strain tpk1, active compounds read low 1 | locus YJL166W, strain qcr8, active compounds read low 0.998 | locus YJR066W, strain TOR1, active compounds read low 0.947 | locus YKL160W, strain elf1, active compounds read low 1.02 | locus YKR026C, strain gcn3, active compounds read low 0.968 | locus YKR091W, strain srl3, active compounds read low 0.992 | locus YLL001W, strain dnm1, active compounds read low 0.956 | locus YLL026W, active compounds read low 0.993 | locus YLL041C, strain sdh2, active compounds read low 0.983 | locus YLR027C, strain aat2, active compounds read low 0.976 | locus YLR113W, strain HOG1, active compounds read low 0.977 | locus YLR221C, strain rsa3, active compounds read low 0.964 | locus YLR258W, strain gsy2, active compounds read low 0.999 | locus YLR262C, strain YPT6 (second series), active compounds read low 1 | locus YLR320W, strain mms22, active compounds read low 0.982 | locus YLR342W, strain FKS1, active compounds read low 0.99 | locus YLR357W, strain rsc2, active compounds read low 0.949 | locus YLR370C, strain arc18, active compounds read low 0.977 | locus YLR384C, strain iki3, active compounds read low 0.991 | locus YML120C, strain ndi1, active compounds read low 1 | locus YMR058W, strain fet3, active compounds read low 0.985 | locus YMR125W, strain sto1, active compounds read low 0.99 | locus YMR129W, active compounds read low 0.989 | locus YMR205C, strain PFK2, active compounds read low 1 | locus YMR231W, strain pep5, active compounds read low 0.976 | locus YNL071W, strain lat1, active compounds read low 1 | locus YNL183C, strain NPR1, active compounds read low 0.956 | locus YNL209W, strain ssb2, active compounds read low 1.01 | locus YNL248C, strain rpa49, active compounds read low 0.956 | locus YNL322C, strain KRE1 (second series), active compounds read low 0.995 | locus YNR049C, strain mso1, active compounds read low 0.987 | locus YOR001W, strain rrp6, active compounds read low 0.947 | locus YOR070C, strain gyp1, active compounds read low 0.99 | locus YOR080W, strain dia2, active compounds read low 0.974 | locus YOR083W, strain WHI5, active compounds read low 1.01 | locus YOR106W, strain vam3, active compounds read low 1.02 | locus YOR231W, strain MKK1, active compounds read low 0.978 | locus YOR265W, strain rbl2, active compounds read low 0.981 | locus YOR270C, strain vph1, active compounds read low 0.958 | locus YOR290C, strain snf2, active compounds read low 1.03 | locus YPL051W, strain arl3, active compounds read low 0.954 | locus YPL078C, strain atp4, active compounds read low 1.01 | locus YPL106C, strain sse1, active compounds read low 0.982 | locus YPL240C, strain hsp82, active compounds read low 0.989 | locus YPL256C, strain CLN2, active compounds read low 0.967

— PubChem BioAssay AID1159580 (chemical genetic matrix, 2015)
